Data on 37 compounds can be found in the supplement of paper PMC9694430.

Where a name gives a salt, the structure may show the parent alone.

The assay deals with LOC_OS01G63280-cb003. Nature of the assay: thermal shift delta Tm vs DMSO control; higher = stronger stabilization (binding). The conditions noted are these: 12.5 µM; protein concentration 2 µM. The procedure, abridged:
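Purified, E. coli-expressed rice kinase domain constructs were tested by differential scanning fluorimetry in 96-well plates: 19.5 μl of 2 μM kinase in 100 mM potassium phosphate pH 7.5, 150 mM NaCl, 10% glycerol, 5 × SYPRO Orange, plus compound in DMSO. Fluorescence was read from 25°C to 95°C at 0.05°C/s. Melting temperatures came from Boltzmann fits, and the shift is the triplicate mean relative to protein with DMSO alone.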
Consider `CCNC(=O)Nc1ccc(-c2nc(N3CCOC[C@@H]3C)c3c(n2)C(C)(C)S(=O)(=O)C3)cc1`, for which the “thermal shift delta Tm” value amounted to 0.04 °C. To `CN1CCN(c2ccc(OC(F)(F)F)c(Nc3ncc4c(n3)-c3c(c(C(N)=O)nn3CCO)CC4)c2)CC1` belongs 0.63 °C; to `C[C@@H](Oc1cc(-n2cnc3ccc(CN4CCN(C)CC4)cc32)sc1C(N)=O)c1ccccc1C(F)(F)F`, 0.17 °C; to `COc1cc(OC)cc(-c2cc3cnc(N)nc3nc2NC(=O)NC(C)(C)C)c1`, 0.24 °C. In the case of `COC(=O)c1ccc2c(c1)NC(=O)/C2=C(\Nc1ccc(N(C)C(=O)CN2CCN(C)CC2)cc1)c1ccccc1` [Nintedanib (BIBF 1120)], the “thermal shift delta Tm” value is -0.1 °C.

As for `Cc1[nH]c(/C=C2\C(=O)Nc3ccccc32)c(C)c1CCC(=O)O` [Orantinib (TSU-68, SU6668)], the “thermal shift delta Tm” value amounted to 0.57 °C. For the compound `NC1(c2ccc(-c3nc4ccn5c(=O)[nH]nc5c4cc3-c3ccccc3)cc2)CCC1`, the “thermal shift delta Tm” value was -0.33 °C. Consider `N#Cc1ccc2[nH]c(O)c(-c3ccc(CN4CCOCC4)cn3)c2c1`, for which the “thermal shift delta Tm” value stood at 0.3 °C. Turning to `C=C[C@@](C)(/C=C/c1ccc(O)cc1)CCC=C(C)C` [Bakuchiol], the “thermal shift delta Tm” value was 0.51 °C. `Cn1cnc2c(F)c(Nc3ccc(Br)cc3F)c(C(=O)NOCCO)cc21`: the “thermal shift delta Tm” value came out at 0.46 °C. With `CC(C)(C)c1nc(-c2ccc(NC(=O)Nc3cccc(C(F)(F)F)c3)c3ccccc23)c2c(N)nccn12` [kira6], the “thermal shift delta Tm” value came to 14.6 °C. Then `CC1=C(C(=O)Nc2cc3cn[nH]c3cc2F)C(c2ccc(C(F)(F)F)cc2)CC(=O)N1` (configuration not stated), with 2.09 °C. Then `Cc1cn(-c2cc(NC(=O)c3ccc(C)c(Nc4nccc(-c5cnccn5)n4)c3)cc(C(F)(F)F)c2)cn1` [Radotinib], with 0.63 °C; and `COc1ncc(-c2ccc3nccc(-c4ccnnc4)c3c2)cc1NS(=O)(=O)c1ccc(F)cc1F`, with 0.66 °C.

Take `CNC(=O)c1cc(COc2nnc(Nc3ccc(Cl)cc3)c3ccoc23)ccn1` [Telatinib]: the “thermal shift delta Tm” value turned out to be 0.76 °C.

With `COc1cc2nccc(Oc3ccc(NC(=O)C4(C(=O)Nc5ccc(F)cc5)CC4)cc3)c2cc1OC` [Cabozantinib malate (XL184)], the “thermal shift delta Tm” value is 0.47 °C. For the compound `C1=N/C2=N/c3ccc(OCCN4CCCC4)c(c3)COC/C=C/COCc3cccc(c3)C(=C1)N2` [Pacritinib (SB1518)], the “thermal shift delta Tm” value was determined as 2.88 °C.

As to `N#Cc1cnc(Nc2cc(NC[C@H]3CNCCO3)c(C(F)(F)F)cn2)cn1`, the “thermal shift delta Tm” value is 0.31 °C.

For `COc1cc(N2CCN(C)CC2)ccc1Nc1nccc(-c2cn(C)c3cnccc23)n1`, the “thermal shift delta Tm” value amounted to 0.34 °C. As to `CC(C)(C)NS(=O)(=O)c1cncc(-c2cc(F)c3nc(N)nn3c2)c1`, the “thermal shift delta Tm” value is 0.83 °C. To `CCNC(=O)C#Cc1ccc2c(C(=Nc3ccc(CN(C)C)cc3)c3ccccc3)c(O)[nH]c2c1` belongs 0.72 °C; to `O=C1NC(=O)[C@@H](c2cn3c4c(cccc24)CCC3)[C@@H]1c1c[nH]c2ccccc12` [Tivantinib (ARQ 197)], 0.24 °C. `O=S(=O)(c1cccc2c(I)cccc12)N1CCCNCC1`: the “thermal shift delta Tm” value is 0.2 °C. Regarding `CCN1CCN(Cc2ccc(C(=O)Nc3ccc(C)c(Oc4ccc5c(c4)CC(=O)N5)c3)cc2C(F)(F)F)CC1`, the “thermal shift delta Tm” value is 0.98 °C. Take `C[C@@H](Nc1cc(F)cc(F)c1)c1cc(C(=O)N(C)C)cc2c(=O)cc(N3CCOCC3)oc12`: the “thermal shift delta Tm” value turned out to be 0.24 °C. Then `C[C@H](CN(C)C)Oc1nc(Nc2cc3cccc(Cl)c3cn2)cnc1C#N`, with 0.39 °C. On to `CNC(=O)c1cc(Oc2ccc(NC(=O)Nc3ccc(Cl)c(C(F)(F)F)c3)cc2)ccn1` [Sorafenib], for which the “thermal shift delta Tm” value was 9.12 °C. To `COc1ccc(Cl)cc1NC(=O)Nc1cc(C)nc2ccccc12` belongs 0.87 °C; to `O=C(c1cccc(Cl)c1F)N1CCN(Cc2cccc(Nc3nccs3)n2)CC1`, 0.37 °C. To `CNC(=O)c1ccc(C)c(-n2c(C)cc(OCc3ccc(F)cc3F)c(Br)c2=O)c1` belongs 0.3 °C; to `CCn1c(-c2nonc2N)nc2c(C#CC(C)(C)O)ncc(OC[C@H]3CCCNC3)c21`, -0.01 °C. In the case of `CCC[C@H](NC(=O)/C(C#N)=C/c1cccc(Br)n1)c1ccccc1` [Degrasyn (WP1130)], the “thermal shift delta Tm” value is -5.45 °C. To `OC1CCC(Nc2ncc3nc(Nc4c(F)cc(F)cc4F)n([C@H]4CCOC4)c3n2)CC1` (some centres not stated) [Tanzisertib(CC-930)] belongs 0.29 °C. As for `CN(C)C/C=C/C(=O)Nc1cc2c(Nc3ccc(F)c(Cl)c3)ncnc2cc1O[C@H]1CCOC1` [Afatinib (BIBW2992) Dimaleate], the “thermal shift delta Tm” value turned out to be 1 °C. `Cc1cc(O)c(-c2ccc([C@@H](C)CN)cc2)c2c1[nH]c(=O)c1sccc12` [OTS514 hydrochloride]: the “thermal shift delta Tm” value turned out to be 0.46 °C. `Cc1ccc(F)c(NC(=O)Nc2ccc(-c3cccc4[nH]nc(N)c34)cc2)c1` [Linifanib (ABT-869)]: the “thermal shift delta Tm” value amounted to 4.52 °C. Then `COc1cc(N2CCC(N(C)C)CC2)ccc1Nc1ncc(Cl)c(Nc2ccccc2P(C)(C)=O)n1`, with 0.32 °C.
